The values that follow come from the supplement of paper PMC6555819.

The subject of the first assay is PPARg:RXRa 270nM:90nM, anti-RXR (NR concentration 270 nM, RXRa partner concentration 90 nM). As to the kind of experiment: PBM binding z-score (relative to random genomic background probes); higher = stronger binding; sequences stand for … in GC…GCGATTGACAGCGTAGAATGAAGG
In a few lines:
(§1)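 Binding buffer was PBS pH 7.4 with 2% milk, 0.02% Triton X-100, 1 mM DTT, 0.2 mg/mL BSA and 0.4 mg/ml salmon testes DNA. In it, ligand-free nuclear receptor dimers were incubated 1 h on custom Agilent 4×180K protein-binding microarrays carrying double-stranded probes. Antibodies against each partner (one per run) detected binding, and z-scores were calculated against random background probes after regression normalization of scanned fluorescence.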
With TTACCATGGTGAGCTGAGGTCGTTGATCCAACTC, the PBM binding z-score was -0.0543.
For the sequence CAGCCTAGGTCAGGGCCAGTAAAGGAGGAACGTT, the PBM binding z-score was 0.991.
The same measure, in the same setting: for TCTTGTAGATCAATAGAGTTTAAGAAAGTGCGCT the value was 1.
Turning to TCGAGGAGGTTACCAATGGGGCATTCAGCTTTCT, the PBM binding z-score was determined as 1.2.
Same read-out and setting: for CGTCCAAGGTCAGAGATGTCAGTGAATGCCGAGT the value was 2.19.
The same measure, in the same setting: for CACACTAGGTCACGAAAGGTCAAAGTCGAATGAC the value was 8.2.
Still for that read-out and setting: the figure for GATACAGGGTCAGCTAGAGGCAAGAGTATGGAAA is 3.19.
CGAACTAGGTCACAACAGGACAGTGAAGGATGAT showed a PBM binding z-score of 6.57.
ATATGTAGGTTTAGGGTCATTCAGGTTGGTTCGC registered a PBM binding z-score of 6.54.
The same measure, in the same setting: the figure for CCGACTGGGGCAAGGTTAGCATAACGCACAGCCA is 3.06.
In turn, CGTCCAAGGTCATCGGAGGTCAGTGAAGACAGAT came in with a PBM binding z-score of 5.91.
Sequence TCTCGGAGGACACGAAAGGTCAGAGTTCGACATC registered a PBM binding z-score of 3.4.
For the sequence CCTACTGGCCCACGAAAGGTCATTGATTCAGTGA, the PBM binding z-score was determined as 2.36.
Still for that read-out and setting: the figure for TCATATAGGTAAAGGCGAAAGTCGAACGATATGA is 2.52; for CAAACTAGGTCAGAGAGGTCAAAGTCCGTGCGTA it is 7.06.
Still for that read-out and setting: for TAGCCTAGGTCAGATCGGGCCAGTATCCGCTATA the value was 0.707; for CTCGAAAGGCCGGTTGAGGTGAGTATACGGATAA, -0.607.

The test system of a further assay is PPARg:RXRa 30nM:10nM, anti-RXR (NR concentration 30 nM, RXRa partner concentration 10 nM). Described as above. Put shortly:
as §1
In turn, AGTCGAAGTTCACTAGGTAACGTAAGATTCAGCT registered a PBM binding z-score of 0.891.
The same measure, in the same setting: for GCTAGTTGGTCCGTAAAAGGTCACACACCGGTCG the value was 0.779.
Still for that read-out and setting: the figure for CGAACTAGGTCAGAACAGGACAGTGAAGGATGAT is 1.53; for CGAAATAGGTCAGAACAGGACAGTGAAGGATGAT it is 2.18.
On the same count and under the same terms, for TAGCCTAGGTCATTCTGGGGCCAGTATAGAAAGC the value was 0.292; for ATACCAAGGTGATCGTGACGTCGTTGATACTAAC, -0.0759; for CGTCCAAGGTCAAGGTTAGTGAAAGAGACTCGAA, 2.08.
With TCGAGTAGGTTAGTCGGGGGATTCAGCCAACATA, the PBM binding z-score turned out to be 1.26.
Take GCTCGGAGGGCAAGGTCAGAGCTTTGTCCGTAGA: the PBM binding z-score was -0.62.
Still for that read-out and setting: for CCGAGTAGGTTATGGGGCATTCATGCAACGGTGA the value was 3.02; for ACTAGCAGTCCAAGGGTCACTCAAGATTAGTCCG, 2.19; for ATCGAAAGGTCCTGAGGTGAGTATACAGAAAGGC, 0.534.
In turn, AGTCAAAGTTCACTTGGTAACGTAAGATTCAGCT gave a PBM binding z-score of 2.52.
For TCTAGCACGCCAGAGGGTCACTCAAGAGGTACGG, the PBM binding z-score came to 1.71.
The same measure, in the same setting: the figure for CCAACTAGGTCAAGGTCAAAGTCGGTTTGTGCCA is 5.13; for TCAGACAGGTGAAGGTAACACAGGTACGCAGTCG it is 3.9; for TTACCAAGGTGAGCTGAGGTCGTCGATCCAACTC it is -0.186.
Still for that read-out and setting: the figure for TCATATAGGTAAATGCTAGGTGAGAGTCCGATCT is 3.39; for TCTTGTAGATTAAAGGTTAAGAAAGCCGAAGCCT it is 6.85.
On the same count and under the same terms, for TCAGACAGGTGCAGGTAACTCAGGTACGCAGTCG the value was 2.88; for CGTCAAAGTTCAACTAAAGTAACGTAAAGCACGC, 2.2; for AATACAGGGTCACTAGGCCAGACTAGGTACGAAT, 3.21.
Turning to TTACCATGGTGAGCTGAGGTCGTTGATCCAACTC, the PBM binding z-score was -0.214.
On the same count and under the same terms, the figure for CAGCCTAGGTCAGGGCCAGTAAAGGAGGAACGTT is -0.53.
The same measure, in the same setting: for TCTTGTAGATCAATAGAGTTTAAGAAAGTGCGCT the value was 2.5; for TCGAGGAGGTTACCAATGGGGCATTCAGCTTTCT, 1.46; for CGTCCAAGGTCAGAGATGTCAGTGAATGCCGAGT, 0.132.
On the same count and under the same terms, the figure for CACACTAGGTCACGAAAGGTCAAAGTCGAATGAC is 6.53; for GATACAGGGTCAGCTAGAGGCAAGAGTATGGAAA it is 0.625; for CGAACTAGGTCACAACAGGACAGTGAAGGATGAT it is 3.9.
Turning to ATATGTAGGTTTAGGGTCATTCAGGTTGGTTCGC, the PBM binding z-score came out at 4.91.
On the same count and under the same terms, the figure for CCGACTGGGGCAAGGTTAGCATAACGCACAGCCA is 0.844; for CGTCCAAGGTCATCGGAGGTCAGTGAAGACAGAT it is 2.4.
On the same count and under the same terms, for TCTCGGAGGACACGAAAGGTCAGAGTTCGACATC the value was 2.89; for CCTACTGGCCCACGAAAGGTCATTGATTCAGTGA, 0.593.
Same read-out and setting: for TCATATAGGTAAAGGCGAAAGTCGAACGATATGA the value was 3.75; for CAAACTAGGTCAGAGAGGTCAAAGTCCGTGCGTA, 4.96.
Consider TAGCCTAGGTCAGATCGGGCCAGTATCCGCTATA, for which the PBM binding z-score is -0.351.
The same measure, in the same setting: for CTCGAAAGGCCGGTTGAGGTGAGTATACGGATAA the value was -0.213.

The next assay concerns PPARg:RXRa 90nM:30nM, anti-RXR (NR concentration 90 nM, RXRa partner concentration 30 nM). The assay is described as above. Put shortly:
as §1
Sequence AGTCGAAGTTCACTAGGTAACGTAAGATTCAGCT yielded a PBM binding z-score of 2.44.
On the same count and under the same terms, for GCTAGTTGGTCCGTAAAAGGTCACACACCGGTCG the value was 2.39.
Same read-out and setting: for CGAACTAGGTCAGAACAGGACAGTGAAGGATGAT the value was 3.44; for CGAAATAGGTCAGAACAGGACAGTGAAGGATGAT, 3.59; for TAGCCTAGGTCATTCTGGGGCCAGTATAGAAAGC, 1.44.
Same read-out and setting: for ATACCAAGGTGATCGTGACGTCGTTGATACTAAC the value was 0.172.
As for CGTCCAAGGTCAAGGTTAGTGAAAGAGACTCGAA, the PBM binding z-score is 4.2.
Still for that read-out and setting: the figure for TCGAGTAGGTTAGTCGGGGGATTCAGCCAACATA is 1.28; for GCTCGGAGGGCAAGGTCAGAGCTTTGTCCGTAGA it is 0.771; for CCGAGTAGGTTATGGGGCATTCATGCAACGGTGA it is 4.44.
The same measure, in the same setting: for ACTAGCAGTCCAAGGGTCACTCAAGATTAGTCCG the value was 4.18.
On the same count and under the same terms, the figure for ATCGAAAGGTCCTGAGGTGAGTATACAGAAAGGC is 1.08; for AGTCAAAGTTCACTTGGTAACGTAAGATTCAGCT it is 4.52; for TCTAGCACGCCAGAGGGTCACTCAAGAGGTACGG it is 1.2.
Sequence CCAACTAGGTCAAGGTCAAAGTCGGTTTGTGCCA gave a PBM binding z-score of 7.56.
Still for that read-out and setting: the figure for TCAGACAGGTGAAGGTAACACAGGTACGCAGTCG is 3.28; for TTACCAAGGTGAGCTGAGGTCGTCGATCCAACTC it is 0.372.
On the same count and under the same terms, for TCATATAGGTAAATGCTAGGTGAGAGTCCGATCT the value was 2.64; for TCTTGTAGATTAAAGGTTAAGAAAGCCGAAGCCT, 7.33; for TCAGACAGGTGCAGGTAACTCAGGTACGCAGTCG, 2.35.
The same measure, in the same setting: the figure for CGTCAAAGTTCAACTAAAGTAACGTAAAGCACGC is 4.09.
AATACAGGGTCACTAGGCCAGACTAGGTACGAAT came in with a PBM binding z-score of 5.35.
On the same count and under the same terms, the figure for TTACCATGGTGAGCTGAGGTCGTTGATCCAACTC is -0.294; for CAGCCTAGGTCAGGGCCAGTAAAGGAGGAACGTT it is 0.142; for TCTTGTAGATCAATAGAGTTTAAGAAAGTGCGCT it is 1.99.
TCGAGGAGGTTACCAATGGGGCATTCAGCTTTCT registered a PBM binding z-score of 1.09.
As for CGTCCAAGGTCAGAGATGTCAGTGAATGCCGAGT, the PBM binding z-score was 1.04.
CACACTAGGTCACGAAAGGTCAAAGTCGAATGAC returned a PBM binding z-score of 8.24.
On to GATACAGGGTCAGCTAGAGGCAAGAGTATGGAAA, for which the PBM binding z-score worked out at 1.71.
In the case of CGAACTAGGTCACAACAGGACAGTGAAGGATGAT, the PBM binding z-score stood at 6.22.
For the sequence ATATGTAGGTTTAGGGTCATTCAGGTTGGTTCGC, the PBM binding z-score was determined as 6.7.
The same measure, in the same setting: for CCGACTGGGGCAAGGTTAGCATAACGCACAGCCA the value was 2.39; for CGTCCAAGGTCATCGGAGGTCAGTGAAGACAGAT, 4.7; for TCTCGGAGGACACGAAAGGTCAGAGTTCGACATC, 3.12.
The same measure, in the same setting: the figure for CCTACTGGCCCACGAAAGGTCATTGATTCAGTGA is 1.47.
Sequence TCATATAGGTAAAGGCGAAAGTCGAACGATATGA gave a PBM binding z-score of 3.23.
The same measure, in the same setting: the figure for CAAACTAGGTCAGAGAGGTCAAAGTCCGTGCGTA is 7.01; for TAGCCTAGGTCAGATCGGGCCAGTATCCGCTATA it is -0.0749; for CTCGAAAGGCCGGTTGAGGTGAGTATACGGATAA it is -0.48.
